# Sampled rows, rich in hits. Any-hit rate of the full collection: about 4.5%.
# ssDAF12 agonist = activators of S. stercoralis DAF-12 nuclear receptor; HEK293 ssDAF-12/GRIP1 lit1-tk-luc reporter, luminescence; % of 3 µM dafachronic acid response; activation, % at 6.8 µM; 370,000 compounds, 1% hits; AID 652126;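 active means activation above the mean over all tested compounds plus 3 SD, cut at about 0.9% in these data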;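 further: 0% = DMSO-only wells and 100% = 3 µM delta7-dafachronic acid wells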
# GAA850 FXN act = increases GAA850 frataxin promoter reporter activity | activation, % at 6 µM | HEK293 lucGAA850 FXN promoter luciferase reporter, 24 h; percent of 10 µM SAHA response | 360,000 compounds, 0.56% hits | AID 540364;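 active means activation above the average of all compounds screened plus 3 SD, cutoff fixed separately per campaign, cut at about 7.5% in these data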;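 further: 0% = DMSO wells and 100% = 10 µM SAHA wells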
# hgDAF-12 ag = activates the H. glycines DAF-12 receptor ligand-binding domain; HEK293 GAL4-hgDAF12 UAS-luciferase reporter, agonist luminescence; normalized to butyrate control; activation, % at 6.8 µM; 370,000 compounds, 1.8% hits;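 active means activation above a cutoff set at the mean of all screened compounds plus 3 SD, cut at about 10% in these data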;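 further: 0% = DMSO wells and 100% = sodium butyrate wells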
# DAX1 inh-1 = blocks DAX1 repression of SF-1 activated StAR promoter; HEK293T StAR-luciferase reporter, SF-1/DAX-1 repression relief; 370,000 compounds, 1.1% hits; inhibition, % at 6.8 µM;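 active means inhibition above the mean over all tested compounds plus 3 SD, cut at about 3.6% in these data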;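 further: 0% = DAX-1 cells with DMSO and 100% = cells lacking DAX-1 with DMSO; higher inhibition means more luminescence from relief of DAX-1 repression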
# hcDAF-12 act = activates DAF-12 receptor from parasite H. contortus; HEK293 hcDAF-12 lit1-tk-luc reporter, luminescence; 0% DMSO, 100% Δ7-dafachronic acid; activation, % at 6.8 µM; 370,000 compounds, 1.4% hits; AID 652067;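 active means activation above the mean of all tested compounds plus 3 SD, cut at about 5.5% in these data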;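 further: 100% = response to 3 µM Δ7-dafachronic acid high control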
# DAX1 inh-2 = inhibitors of human orphan nuclear receptor DAX1 (NR0B1); P51843; HEK293 Gal4-DAX1 luciferase reporter, luminescence; inhibition, % at 6.75 µM; 340,000 compounds, 0.99% hits; AID 504766;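 active means inhibition above the mean over all tested compounds plus 3 SD, cut at about 4.2% in these data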;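 further: 0% = DAX1-transfected cells with DMSO and 100% = empty-vector control cells with DMSO; inhibition shows as a rise in luminescence from relieved DAX1 repression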
# Target sequence (P51843 207-470 limits assumed): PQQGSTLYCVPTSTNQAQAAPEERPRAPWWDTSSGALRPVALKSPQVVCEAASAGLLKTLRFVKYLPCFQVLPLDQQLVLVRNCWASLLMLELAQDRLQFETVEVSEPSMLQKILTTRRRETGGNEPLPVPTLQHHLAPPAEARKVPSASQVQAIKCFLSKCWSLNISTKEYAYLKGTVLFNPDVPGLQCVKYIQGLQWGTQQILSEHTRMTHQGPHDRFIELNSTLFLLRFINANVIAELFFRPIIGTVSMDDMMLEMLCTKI
# Numbers without * were called inactive; x = not tested or not shown.
SMILES,ssDAF12 agonist,GAA850 FXN act,hgDAF-12 ag,DAX1 inh-1,hcDAF-12 act,DAX1 inh-2
CC(C)(C)c1ccc(S(=O)(=O)N2CCC(C(=O)NCCC3=CCCCC3)CC2)cc1,-1.9,x,3.4,-1.1,-2.8,x
Cc1ccc2nc(SCc3nc4ccccc4c(=O)[nH]3)[nH]c2c1,-0.6,5.2,11.4*,2.1,4.1,0.5
Cn1c(=O)c2c(ncn2CC(=O)Nc2nc3ccc(F)cc3s2)n(C)c1=O,0.1,2.4,7.7,0.6,6.2*,1.8
CCn1c(SCC#N)nc2ccccc2c1=O,-1.0,1.0,-2.1,-0.1,-1.3,5.2*
O=C(O)c1ccccc1SC1CC(=O)N(c2ccccc2)C1=O (stereo unspecified),-1.5,4.1,1.5,0.1,6.0*,1.1
Cc1nc2ccccc2c(=O)n1NC(=O)c1cccc(Cl)c1,-0.3,0.3,-0.8,-0.2,-0.4,1.1
CCc1nc2ccc(C(=O)NCCOc3ccc(OC)cc3)cn2c1N(CC)Cc1cccc(Br)c1,-1.5,-2.7,0.2,-2.0,-2.5,x
COCc1nnc(NS(=O)(=O)c2ccc(C)cc2)s1,-0.5,-0.9,1.3,0.0,0.7,4.4*
Cc1cccc(N2CCN(C(=O)C3CCN(c4nnc(-n5cccc5)s4)CC3)CC2C)c1 (stereo unspecified),-1.7,0.7,-1.1,-1.6,1.4,-1.9
CCCc1nn2c(N)c(/C=C3\C=Nc4ccccc43)c(=O)nc2s1,-1.4,3.3,-1.1,0.2,2.0,-0.3
O=C(Nc1ccc2c(c1)OCO2)c1csc([C@@H]2O[C@H](CO)[C@H](O)[C@H](O)[C@H]2O)n1,0.5,-1.1,1.0,-1.2,-1.3,x
CCOCC(=O)Nc1nc2ccccc2s1,-0.4,3.6,9.9,0.6,2.5,0.9
COc1ccc(S(=O)(=O)NC(C)C(=O)NCc2cccnc2)cc1OC (stereo unspecified),-1.4,-0.2,-3.0,-0.4,-3.2,4.5*
Cc1ccnc(NC(=O)Nc2ccc3c(c2)OCO3)c1,-0.8,5.8,12.1*,2.7,2.2,1.9
CCc1ccc2nc(NC(=O)CN3C(=O)NC4(CCCC4)C3=O)sc2c1,0.7,6.8,10.9*,1.2,2.3,-0.3
CC(C)C(=O)Nc1cc(S(=O)(=O)Nc2ccc(Cl)cc2)ccc1Cl,-1.2,-1.6,-4.0,-1.1,-1.3,0.2
CN1C(=O)C(O)(CC(=O)c2ccccc2O)c2cc(Br)ccc21 (stereo unspecified),-0.2,-1.5,-1.1,-0.9,3.1,4.4*
CC(=O)Nc1ccc(NC(=O)c2nc(S(=O)(=O)Cc3cccc(C)c3)ncc2Cl)cc1,-1.2,-10.7,-4.8,4.0*,-3.3,-0.1
CC(C)C(=O)O/N=C1\CCS(=O)(=O)c2sccc21,-0.7,0.5,1.7,-0.3,1.5,6.2*
CCCCN(C)C(=O)CN1C(=O)C2CCCCN2C(=O)c2ccccc21 (stereo unspecified),0.3,x,-1.4,-0.6,-2.8,x
Cc1cc(C2=NNC(=NC3CC3)SC2)c(C)n1-c1ccccc1,-3.9,-16.9,-19.1,-3.4,-7.2,-5.3
COc1ccc(C(=O)CSc2nnc(-c3ccccc3)n2-c2ccc(Cl)cc2)cc1,-0.7,x,1.7,-1.1,-0.9,x
O=C(/C(=C/c1ccc(Cl)cc1)c1nc2ccccc2[nH]1)c1cccs1,x,-11.9,x,x,x,-5.4
O=C(N/N=C/c1cc([N+](=O)[O-])ccc1O)c1ccc2c(c1)OCCO2,-1.9,-2.1,0.5,0.4,-0.8,-0.9
COC(=O)c1ccc2nc(-c3ccc(F)cc3)c(CC3CCCCC3)n2c1,1.1*,x,5.5,1.6,4.2,x
SMILES,ssDAF12 agonist,GAA850 FXN act,hgDAF-12 ag,DAX1 inh-1,hcDAF-12 act,DAX1 inh-2
Cn1c(C(=O)NCCc2ccccc2)cc(=O)n(C)c1=O,-1.7,-0.2,4.7,0.1,-1.2,0.2
Cc1ccc(-n2c(SC/C=C/c3ccccc3)nnc2-c2cccs2)cc1,-1.6,x,0.4,-1.6,-1.8,x
COc1ccc(-n2c(O)c(C=NCc3ccccn3)c3ccccc3c2=O)c(OC)c1,-0.8,-1.3,-0.5,-0.3,6.1*,0.8
COc1ccc(C(=O)N2CCOC2CNC(=O)C(=O)NCc2ccccc2)cc1 (stereo unspecified),-1.2,-1.2,0.8,0.9,0.7,-0.2
CN1C(C(=O)Nc2cccc(O)c2)=CC(c2ccco2)=NS1(=O)=O,-0.7,-0.8,5.4,-0.3,0.8,7.6*
Cc1c(Cl)cccc1NC(=O)CSc1sc2c(O)cc(=O)[nH]c2c1C#N,-1.4,-0.2,1.2,0.1,-1.8,4.4*

# From PubChem
